A short description of experiment [1]: Cell Viability - N2a (AID 540).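 Further: plate controls were DMSO alone for no effect and tamoxifen control for full effect; nearly all actives have a fitted effect of over 45% in size.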 To be noted: N2a mouse neuroblastoma cell viability; activity change, negative = cytotoxicity: at 92.2 µM (top of the series). The method in brief:
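Mouse neuroblastoma N2a cells, 1500/well, exposed to compounds 40 h at 37 °C in complete medium. Viability measured as cellular ATP by CellTiter-Glo luminescence; AC50 from Hill fits of concentration-response.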

A short description of experiment [2]: Cell Viability - Renal Proximal Tubule (AID 545).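 Further: 0% = DMSO only and -100% = 100 µM tamoxifen; nearly all actives have a fitted effect of over 40% in size.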 Summed up:
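Viability taken as intracellular ATP (CellTiter-Glo luminescence) after 40 hr, 37 °C compound treatment of primary proximal tubule cells from rat kidney, 1000 cells/well; Hill-equation fits of qHTS concentration-response data gave AC50.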

For experiment [3], the target named is Cytochrome P450 3A4 (Homo sapiens) (UniProt P08684). Briefly: qHTS Assay for Inhibitors and Substrates of Cytochrome P450 3A4 (AID 884). Further: on the % scale 0 is the no-effect control and ±100 the full control effect; nearly all actives have a fitted effect of over 50% in size. Summed up: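 20 nM human CYP3A4 with 25 uM Luciferin-PPXE (at KM) in 200 mM KPO4, preincubated 10 min with compound; NADPH regeneration started a 60 min RT reaction. Luciferin detected by luminescence, normalized to 57 uM ketoconazole as full inhibition.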
Cytochrome P450 3A4 (Homo sapiens), sequence (P08684 whole entry, looked up): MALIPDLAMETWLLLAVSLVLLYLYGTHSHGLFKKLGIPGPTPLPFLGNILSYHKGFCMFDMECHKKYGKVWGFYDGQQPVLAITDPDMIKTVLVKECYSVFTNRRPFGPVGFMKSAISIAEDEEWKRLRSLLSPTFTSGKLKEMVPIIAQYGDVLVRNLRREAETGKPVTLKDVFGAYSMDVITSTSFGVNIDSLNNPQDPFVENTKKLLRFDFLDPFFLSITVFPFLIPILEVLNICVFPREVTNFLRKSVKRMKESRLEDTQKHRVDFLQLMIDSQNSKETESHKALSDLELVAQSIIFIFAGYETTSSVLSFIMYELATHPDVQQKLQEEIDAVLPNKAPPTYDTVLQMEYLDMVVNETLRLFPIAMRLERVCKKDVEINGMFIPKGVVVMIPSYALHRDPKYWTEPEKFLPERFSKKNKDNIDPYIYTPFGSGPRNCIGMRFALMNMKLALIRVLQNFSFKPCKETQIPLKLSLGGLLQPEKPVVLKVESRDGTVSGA
In general terms: qHTS replaces the single test concentration by a dilution series.

The nature of experiment [4]: Cell Viability - LYMP2-001 (AID 921).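 Further: 0% = DMSO only and full inhibition = tetraoctylammonium bromide control wells; nearly all actives have a fitted effect of over 70% in size.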 Summed up:
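Cellular ATP loss read by luciferase luminescence after 24 h compound exposure at 37 C in complete medium. LYMP2-001 lymphoblastoid cells, 2500/well; qHTS concentration-response data fitted with Hill equation for AC50.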

A short description of experiment [5]: Cell Viability - LYMP2-003 (AID 965).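 Further: cells exposed to compounds for 24 h before reading; 0% = DMSO only and full effect = 92 µM tetraoctylammonium bromide; nearly all actives have a fitted effect of over 50% in size.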 The method in brief: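 CellTiter-Glo luminescence quantified ATP loss after 24 h compound treatment of LYMP2-003 lymphoblastoid cells at 37 C. Titration series were fitted with the standard Hill equation to give AC50.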
A short description of experiment [6]: Cell Viability - LYMP2-015 (AID 971).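 Further: 0% = DMSO only and full effect = 92 µM tetraoctylammonium bromide; nearly all actives have a fitted effect of over 55% in size.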 Summed up:
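LYMP2-015 human lymphoblastoid cells (2500/well) in complete medium, compound-treated 24 h at 37 C; viability read as cellular ATP by CellTiter-Glo luminescence after 30 min at room temperature. AC50 from Hill-equation fits of qHTS concentration-response data.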

Experiment [7] is described as follows: Cell Viability - LYMP2-019 (AID 973).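 Further: 0% = DMSO alone and full effect = 92 µM tetraoctylammonium bromide; nearly all actives have a fitted effect of over 55% in size.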 The method in brief:
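Human lymphoblastoid LYMP2-019 cells (2500/well) preincubated 5 h at 37 C, then treated 24 h at 37 C in complete medium. Viability by CellTiter-Glo ATP luminescence after 30 min at room temperature; AC50 from Hill fits.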

Experiment [8] is described as follows: Cell Viability - LYMP2-002 (AID 977).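 Further: plate controls were DMSO only for no effect and 92 µM tetraoctylammonium bromide for full effect.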 Summed up: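 Luminescent ATP readout (CellTiter-Glo, 30 min room temperature) after 24 h compound exposure at 37 C of a human lymphoblastoid line, 2500 cells/well. AC50 values derived by standard Hill fitting of qHTS concentration-response data.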
Experiment [9] is described as follows: Cell Viability - LYMP2-008 (AID 980). Further: on the % scale 0 is the no-effect control and ±100 the full control effect; nearly all actives have a fitted effect of over 60% in size. The method in brief: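 LYMP2-008 lymphoblastoid cells (2500/well) plated 5 h, then treated 24 h at 37 C in complete medium. Viability read as intracellular ATP by CellTiter-Glo luminescence after 30 min at room temperature; AC50 from Hill fits.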
The nature of experiment [10]: Cell Viability - LYMP2-010 (AID 981). Further: on the % scale 0 is the no-effect control and ±100 the full control effect; nearly all actives have a fitted effect of over 55% in size. The method in brief: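 Human lymphoblastoid LYMP2-010 cells (2500/well) treated 24 h at 37 C in complete medium; viability read as intracellular ATP by CellTiter-Glo luminescence. AC50 from Hill fits of concentration-response data; tetraoctylammonium bromide positive control.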
Experiment [11] is described as follows: Cell Viability - LYMP2-012 (AID 982).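 Further: cellular ATP by luciferase luminescence where a drop means cytotoxicity; cells exposed to compound for one day before reading; 0% = DMSO only and full loss = 92 µM tetraoctylammonium bromide; nearly all actives have a fitted effect of over 55% in size.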
Experiment [12] is described as follows: Cell Viability - LYMP2-020 (AID 986). The method in brief:
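Human lymphoblastoid LYMP2-020 cells (2500/well) preincubated 5 h at 37 C, then treated 24 h at 37 C. Viability measured as intracellular ATP by CellTiter-Glo luminescence after 30 min at room temperature; AC50 from Hill fits.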

Experiment [13] is described as follows: Cell Viability - LYMP2-022 (AID 987). Summed up:
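LYMP2-022 lymphoblastoid cells (2500/well, complete medium) were treated with compounds for 24 hours at 37 C; intracellular ATP was then read by CellTiter-Glo luminescence after 30 min at room temperature. AC50 values were derived from Hill-equation fits.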

Experiment [14] can be described thus: Cell Viability - LYMP1-002 - Assay at 40 hr (AID 994).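 Further: 0% = DMSO only and full inhibition = 92 µM tetraoctylammonium bromide; nearly all actives have a fitted effect of over 60% in size.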 The method in brief:
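LYMP1-002 human lymphoblastoid cells (2500/well, complete medium) were treated with compounds for 40 hr at 37 C. Intracellular ATP was measured by CellTiter-Glo luminescence, and AC50 values came from Hill-equation fits of concentration-response data; tetraoctylammonium bromide was the positive control.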

The nature of experiment [15]: qHTS assay for small molecule agonists of retinoid X receptor alpha signaling (AID 588544). The settings on record: HEK293T RXRa-UAS-bla, beta-lactamase reporter, 18 h; 530 nm emission.
Experiment [16] in a line: qHTS assay for small molecule antagonists of retinoid X receptor alpha signaling (AID 588546; active means well fitted inhibition curve with a large enough effect in the signal ratio, with a control signal flat, not every such curve was filed as active; the % refers to the signal ratio;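 further: cells stimulated with 9-cis-retinoic acid as agonist; on the % scale 0 is the no-effect control and ±100 the full control effect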). The settings on record: HEK293T RXRa-UAS-bla, beta-lactamase ratio, antagonist mode; measured here: W530 green channel, cytotoxicity proxy. The method in brief:
(§1)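 Beta-lactamase reporter inhibition, read as CCF4 fluorescence ratio (ex 405, em 460/530 nm) after 2 h at RT. HEK293T UAS-bla cells, 2500/well, were stimulated with 9-cis-RA at 500 or 100 nM final alongside test compound for 18 h at 37 C.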

Experiment [17] addresses Retinoic acid receptor RXR-alpha (Homo sapiens) (UniProt P19793). The description is as above. The settings on record: HEK293T RXRa-UAS-bla, beta-lactamase ratio, antagonist mode. Summed up: as §1
Experiment [18] deals with Tumor necrosis factor (Homo sapiens) (UniProt P01375). The experiment can be described thus: qHTS assay to identify small molecules that stimulate Tumor Necrosis Factor-alpha (TNF-alpha) secretion (AID 651757; active means well fitted curve in the direction sought with a large enough effect in the signal ratio; the % refers to the signal ratio; further: 0% is about no effect). The method in brief:
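THP-1 cells (3000/well) exposed to compounds 17 hrs at 37 C. Secreted TNF-alpha detected by HTRF with cryptate- and XL665-labeled anti-TNF-alpha antibodies after 3 hr at room temperature.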

A short description of experiment [19]: qHTS assay for small molecule antagonists of the retinoid-related orphan receptor gamma (ROR-gamma) signaling pathway - cell viability counter screen (AID 720652; active means well fitted curve in the direction sought with a large enough effect in the repeat runs; an effect the other way counts as inactive or inconclusive;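 further: CHO reporter cells with doxycycline-induced ROR-gamma expression; compound exposure lasted 16 hr before ATP read; on the % scale 0 is the no-effect control and ±100 the full control effect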). The method in brief: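 CHO cells carrying TET-inducible ROR and RORE-luciferase reporter, plated 5 hr, then dosed with compound plus doxycycline. After 16 hr at 37 C, viability read as intracellular ATP by CellTiter-Glo luminescence.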

Experiment [20] in a line: Cell Viability - SH-SY5Y (AID 544). To be noted: SH-SY5Y neuroblastoma cell viability; viability change, negative = cytotoxic: at 92.2 µM (top of the series). Summed up:
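SH-SY5Y human neuroblastoma cells (1500/well) incubated 5 h, then compound-treated 40 h at 37 °C in complete medium. Viability read as intracellular ATP by CellTiter-Glo luminescence after 20 min; AC50 from Hill-equation fits of qHTS concentration-response.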

The structures appear in SMILES notation. “And” between values parts separate entries of the source, which are not always exact repeats. Equal entries are not always repeated. Inconclusive results are not listed. The source made the active and inactive calls. Unless noted, the call rests on the fitted dose curve; in most records, active means well fitted curve in the direction sought with a large enough effect; inconclusive means small, poorly fitted or top-dose-only effect, or another doubt; inactive means no such curve, though single readings can be large; an effect the other way counts as inactive or inconclusive.

Retinoic acid receptor RXR-alpha (Homo sapiens), sequence (P19793 whole entry, looked up): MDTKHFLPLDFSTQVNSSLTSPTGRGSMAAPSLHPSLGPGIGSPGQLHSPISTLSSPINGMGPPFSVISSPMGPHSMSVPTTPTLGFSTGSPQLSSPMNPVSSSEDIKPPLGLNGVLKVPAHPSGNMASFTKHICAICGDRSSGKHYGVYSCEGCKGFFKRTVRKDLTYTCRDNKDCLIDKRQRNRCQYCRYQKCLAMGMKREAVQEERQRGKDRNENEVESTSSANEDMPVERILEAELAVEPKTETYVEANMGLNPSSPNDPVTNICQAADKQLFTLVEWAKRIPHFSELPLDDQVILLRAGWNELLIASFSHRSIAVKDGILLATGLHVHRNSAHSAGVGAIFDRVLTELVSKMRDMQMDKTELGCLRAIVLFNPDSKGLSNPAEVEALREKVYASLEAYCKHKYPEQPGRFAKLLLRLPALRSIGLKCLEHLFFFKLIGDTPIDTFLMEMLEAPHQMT
Tumor necrosis factor (Homo sapiens), sequence (P01375 whole entry, looked up): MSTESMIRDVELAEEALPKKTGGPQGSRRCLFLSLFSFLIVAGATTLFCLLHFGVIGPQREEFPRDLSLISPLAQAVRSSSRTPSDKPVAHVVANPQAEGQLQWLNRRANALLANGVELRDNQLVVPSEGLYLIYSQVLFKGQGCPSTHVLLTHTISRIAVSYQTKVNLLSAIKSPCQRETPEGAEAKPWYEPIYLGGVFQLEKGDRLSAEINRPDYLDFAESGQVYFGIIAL

As to `BrCC(Br)C1CCC(Br)C(Br)C1` (centres undefined), the Potency entry in [1], in [3], in experiment [4], in [5], in experiment [6] and in experiment [7] was “inactive” throughout. The Potency entry in experiment [8], in [9], in [10], in experiment [11], in [12] and in experiment [13] was “inactive” in each case. For the same compound, the Potency result in [14] and in experiment [19] was “inactive” each time. The result in experiment [2] and in experiment [18] was inactive. The results for the max response in [15], in experiment [16] and in [17] were 6.74%, -6.79% and 18% (inactive), respectively.

In the case of `FC(Cl)(Cl)Cl`, the Potency result in experiment [1], in [20], in [3], in [4], in experiment [5] and in experiment [6] was “inactive” in each case. Moreover, the Potency entry in [7], in [8], in experiment [9], in experiment [10], in experiment [11] and in experiment [12] was “inactive” in each case. Moreover, the Potency entry in [13], in experiment [14] and in experiment [19] was “inactive” each time. Also, the compound was called inactive in experiment [2] and in experiment [18]. For the same compound, the results for the max response in [15], in experiment [16] and in experiment [17] were -11.5%, -8.6% and -1.5% (inactive), respectively.

Consider `C[N+](=O)[O-]`, for which the Potency result in experiment [1], in experiment [20], in experiment [3], in experiment [4], in experiment [5] and in experiment [6] was “inactive” each time. In addition, the Potency entry in experiment [7], in experiment [8], in experiment [9], in [10], in [11] and in [12] was “inactive” throughout. The Potency result in experiment [13], in [14] and in [19] was “inactive” throughout. For the same compound, the result in experiment [2] and in experiment [18] was inactive. The results for the max response in [15], in experiment [16] and in experiment [17] were -4.73%, -7.25% and 4.36% (inactive), respectively.

For `CC(C)OS(C)(=O)=O`, the Potency entry in experiment [1], in experiment [20], in experiment [3], in experiment [4], in experiment [5] and in experiment [6] was “inactive” throughout. The Potency entry in [7], in [8], in experiment [9], in experiment [10], in [11] and in [12] was “inactive” throughout. Besides, the Potency result in experiment [13], in experiment [14] and in experiment [19] was “inactive” each time. Also, the result in experiment [2] and in experiment [18] was inactive. In addition, the results for the max response in experiment [15], in experiment [16] and in experiment [17] were -2.85%, 5.36% and 0.937% (inactive), respectively.

As for `O=c1ccc(=O)[nH][nH]1`, the Potency result in experiment [1], in experiment [20], in [3], in experiment [4], in experiment [5] and in experiment [6] was “inactive” throughout. For the same compound, the Potency result in experiment [7], in experiment [8], in experiment [9], in experiment [10], in [11] and in experiment [12] was “inactive” in each case. The Potency entry in [13], in experiment [14] and in [19] was “inactive” each time. Besides, the compound was classed as inactive in [2] and in experiment [18]. The max response was -8.67% and -14.6% in experiment [15]; -4.32% and 8.97% in [16]; -4.77% (inactive) and 2.87% (inactive) in experiment [17].

On to `Cc1ccc2c(C)cccc2c1`, for which the Potency entry in experiment [1], in experiment [20], in experiment [3], in experiment [4], in [5] and in [6] was “inactive” in each case. Further, the Potency entry in experiment [7], in experiment [8], in experiment [9], in [10], in [11] and in experiment [12] was “inactive” each time. The Potency entry in experiment [13], in experiment [14] and in experiment [19] was “inactive” each time. The compound was called inactive in [2] and in [18]. The max response in experiment [15] is -13.5%; in experiment [16], 4.96%; in experiment [17] it was 4.66% (inactive).

Take `CC(Cl)CCl` (centres undefined): the Potency result in [1], in [20], in [3], in experiment [4], in experiment [5] and in experiment [6] was “inactive” throughout. The Potency entry in experiment [7], in experiment [8], in experiment [9], in experiment [10], in [11] and in [12] was “inactive” throughout. The Potency result in experiment [13], in experiment [14] and in experiment [19] was “inactive” each time. In addition, the result in experiment [2] and in experiment [18] was inactive. Besides, the figures for the max response in [15], in experiment [16] and in [17] were -14.1%, -10% and -6.12% (inactive), respectively.
